Activity calls are given as the source filed them. The calls were made as follows: active = hit-call score of the fitted dose curve at least 0.9, where 1 is the maximum; inactive = score below 0.9.

The nature of assay [1]: CEETOX_H295R_DOC: CeeTox H295R High-throughput Steroidogenesis Assay for DOC (AID 2283439). Conditions: actives raise or lower the signal. A digest of the protocol:
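H295R, fsk 10 uM ×48 h pre, cmpd ×48 h (0.1% DMSO). Media → MTBE extr. → LC-MS/MS, DOC. Bidirectional fit vs DMSO; MTT viability same wells, re-test diluted if <70%.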

Assay [2] is described as follows: CEETOX_H295R_PROG: CeeTox H295R High-throughput Steroidogenesis Assay for Progesterone (PROG) (AID 2283442).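 As to AC50: human H295R adrenal cells primed with 10 µM forskolin before dosing; progesterone secreted into medium by H295R cells measured by HPLC-MS/MS.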 Conditions: actives raise or lower the signal. Put shortly: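 Adrenal H295R line, forskolin-stimulated (10 uM, 48 h) before dosing. 48 h exposure, 0.1% DMSO vehicle. Secreted progesterone by reverse-phase HPLC with ESI+ MS/MS quantification; DMSO-normalised bidirectional curve fit.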

Read-out in assay [3]: Tumor necrosis factor receptor superfamily member 6 (Homo sapiens) (UniProt P25445)
As to the kind of experiment: LTEA_HepaRG_FAS: Life Technologies and Expression Analysis (LTEA) Assay for Fas cell surface death receptor (FAS) using HepaRG (AID 2283447). The settings on record: mRNA level, 48 h; actives raise or lower the signal. Put shortly: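 Differentiated HepaRG cells in serum-free induction medium were exposed 48 h to 8 half-log concentrations up to 100 uM in 0.5% DMSO, in duplicate. FAS mRNA was measured by qRT-PCR normalised to ACTB, GAPDH and POLR2A; bidirectional fit versus DMSO.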

Read-out in assay [4]: Fatty acid synthase (Homo sapiens) (UniProt P49327)
The assay is described as follows: LTEA_HepaRG_FASN: Life Technologies and Expression Analysis (LTEA) Assay for Fatty Acid Synthase (FASN) using HepaRG (AID 2283448). Conditions: mRNA level, 48 h; actives raise or lower the signal. Put shortly:
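In human HepaRG cultures, 48 h chemical exposure (up to 100 uM, 0.5% DMSO) preceded TaqMan qRT-PCR of FASN.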

Read-out in assay [5]: Cyclin D2 (CCND2), CCND2 (gene 894)
As to the kind of experiment: LTEA_HepaRG_CCND2: Life Technologies and Expression Analysis (LTEA) Assay for Cyclin D2 (CCND2) using HepaRG (AID 2283449).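 Also: CCND2 transcript measured by TaqMan qRT-PCR and normalised to three housekeeping genes.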 The settings on record: mRNA level, 48 h; actives raise or lower the signal. A digest of the protocol:
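HepaRG, 48 h dosing, 8-pt half-log curve from 100 uM, 0.5% DMSO; duplicate wells. Readout: CCND2 transcript by microfluidic qRT-PCR, housekeeping-normalised; bidirectional fit vs DMSO baseline.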

Read-out in assay [6]: Cyclin Dependent Kinase Inhibitor 1A (CDKN1A), CDKN1A (gene 1026)
The assay is described as follows: LTEA_HepaRG_CDKN1A: Life Technologies and Expression Analysis (LTEA) Assay for Cyclin Dependent Kinase Inhibitor 1A (CDKN1A) using HepaRG (AID 2283450). The settings on record: mRNA level, 48 h; actives raise or lower the signal. A digest of the protocol: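 Cryopreserved HepaRG cells were plated and cultured 48 h, then switched to serum-free induction medium. Chemicals (eight half-log concentrations, top 100 uM, 0.5% DMSO) were applied for 48 h. Lysates underwent qRT-PCR for CDKN1A with housekeeping normalization.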

Read-out in assay [7]: Cyclin D1 (CCND1), CCND1 (gene 595)
The assay is described as follows: LTEA_HepaRG_CCND1: Life Technologies and Expression Analysis (LTEA) Assay for Cyclin D1 (CCND1) using HepaRG (AID 2283451).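 As to AC50: TaqMan qRT-PCR transcript level normalised to ACTB GAPDH and POLR2A housekeeping genes.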 The settings on record: mRNA level, 48 h; actives raise or lower the signal. A digest of the protocol: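 Human liver HepaRG line; 48 h dosing, 8 conc. ≤100 uM, 0.5% DMSO; TaqMan qRT-PCR mRNA, 3 housekeeping genes; bidirectional curve fit vs DMSO.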

Read-out in assay [8]: catalase (CAT), CAT (gene 847)
The assay is described as follows: LTEA_HepaRG_CAT: Life Technologies and Expression Analysis (LTEA) Assay for catalase (CAT) using HepaRG (AID 2283452). The settings on record: mRNA level, 48 h; actives raise or lower the signal. A digest of the protocol: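 HepaRG cells in serum-free induction medium, 0.5% DMSO vehicle, exposed 48 h in duplicate over 8 half-log concentrations from 100 uM. CAT mRNA measured by qRT-PCR, normalized to ACTB, GAPDH, POLR2A; bidirectional fit versus DMSO.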

Read-out in assay [9]: flavin-containing dimethylaniline monooxygenases 3 (FMO3), FMO3 (gene 2328)
As to the kind of experiment: LTEA_HepaRG_FMO3: Life Technologies and Expression Analysis (LTEA) Assay for flavin-containing dimethylaniline monooxygenases 3 (FMO3) using HepaRG (AID 2283453). The settings on record: mRNA level, 48 h; actives raise or lower the signal. Put shortly: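 Eight-point concentration-response in serum-free HepaRG cultures (top 100 uM, 0.5% DMSO, 48 h). Read-out: FMO3 mRNA level normalized to three endogenous control genes, fitted bidirectionally versus vehicle.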

Read-out in assay [10]: Cytochrome P450 (CYP1A1), CYP1A1 (gene 1543)
The assay is described as follows: LTEA_HepaRG_CYP1A1: Life Technologies and Expression Analysis (LTEA) Assay for Cytochrome P450 (CYP1A1) using HepaRG (AID 2283454). The settings on record: mRNA level, 48 h; actives raise or lower the signal. A digest of the protocol: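 Induction of CYP1A1 mRNA in a human hepatic cell line was measured 48 h after dosing, with 1 mM phenobarbital as induction positive control and 0.5% DMSO vehicle as baseline for bidirectional curve fitting.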

Read-out in assay [11]: CFLAR gene, CFLAR (gene 8837)
The assay is described as follows: LTEA_HepaRG_CFLAR: Life Technologies and Expression Analysis (LTEA) Assay for CFLAR gene using HepaRG (AID 2283455). Conditions: mRNA level, 48 h; actives raise or lower the signal. Put shortly:
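qRT-PCR read-out (Fluidigm/TaqMan) of CFLAR mRNA, normalized to three housekeeping genes, in differentiated human HepaRG cells after 48 h chemical exposure; 8-point half-log series from 100 uM in 0.5% DMSO; bidirectional curve fitting versus DMSO.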

Read-out in assay [12]: Forkhead box O1 (FOXO1), FOXO1 (gene 2308)
As to the kind of experiment: LTEA_HepaRG_FOXO1: Life Technologies and Expression Analysis (LTEA) Assay for Forkhead box O1 (FOXO1) using HepaRG (AID 2283456). Conditions: mRNA level, 48 h; actives raise or lower the signal. A digest of the protocol: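 HepaRG, 48 h exposure, 8-pt half-log series from 100 uM in 0.5% DMSO, duplicates; Fluidigm qRT-PCR mRNA, housekeeping-normalised; bidirectional fit vs DMSO baseline.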

Read-out in assay [13]: growth arrest and DNA damage 45 (GADD45A), GADD45A (gene 1647)
The assay is described as follows: LTEA_HepaRG_GADD45A: Life Technologies and Expression Analysis (LTEA) Assay for growth arrest and DNA damage 45 (GADD45A) using HepaRG (AID 2283458). Conditions: mRNA level, 48 h; actives raise or lower the signal. Put shortly: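 Eight-point concentration-response in HepaRG cells: 48 h chemical exposure, 0.5% DMSO vehicle, top dose 100 uM. Normalized qRT-PCR mRNA readout with bidirectional fitting relative to DMSO.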

Read-out in assay [14]: Forkhead box O3 (FOXO3), FOXO3 (gene 2309)
The assay is described as follows: LTEA_HepaRG_FOXO3: Life Technologies and Expression Analysis (LTEA) Assay for Forkhead box O3 (FOXO3) using HepaRG (AID 2283459). The settings on record: mRNA level, 48 h; actives raise or lower the signal. Put shortly:
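qRT-PCR readout of FOXO3 transcript, normalized to three housekeeping genes (ACTB, GAPDH, POLR2A); gain or loss fitted against 0.5% DMSO vehicle. HepaRG cells, 48 h chemical exposure, 8-point half-log series, top 100 uM.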

Read-out in assay [15]: growth arrest and DNA damage 45 (GADD45B), GADD45B (gene 4616)
As to the kind of experiment: LTEA_HepaRG_GADD45B: Life Technologies and Expression Analysis (LTEA) Assay for growth arrest and DNA damage 45 (GADD45B) using HepaRG (AID 2283461). The settings on record: mRNA level, 48 h; actives raise or lower the signal. A digest of the protocol: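 Values are bidirectional concentration-response fits against 0.5% DMSO controls. Underlying data: qRT-PCR mRNA levels in human HepaRG liver cells treated 48 h in serum-free induction medium, eight concentrations topping at 100 uM.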

Read-out in assay [16]: ABC Transporter (ABCC3), ABCC3 (gene 8714)
As to the kind of experiment: LTEA_HepaRG_ABCC3: Life Technologies and Expression Analysis (LTEA) Assay for ABC Transporter (ABCC3) using HepaRG (AID 2283462). Conditions: mRNA level, 48 h; actives raise or lower the signal. A digest of the protocol:
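Differentiated HepaRG liver cells receive test chemicals at eight concentrations (max 100 uM) for 48 h. Expression of ABCC3 is quantified by qRT-PCR against ACTB, GAPDH and POLR2A, and activity is fitted in both directions against the DMSO control.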

Read-out in assay [17]: ABC Transporter (ABCB1), ABCB1 (gene 5243)
As to the kind of experiment: LTEA_HepaRG_ABCB1: Life Technologies and Expression Analysis (LTEA) Assay for ABC Transporter (ABCB1) using HepaRG (AID 2283460). Conditions: mRNA level, 48 h; actives raise or lower the signal. Put shortly:
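HepaRG, 48 h exposure, 8-pt half-log series from 100 uM, 0.5% DMSO vehicle, duplicates. Readout: ABCB1 transcript by Fluidigm TaqMan qRT-PCR, housekeeping-normalized; bidirectional curve fit vs DMSO baseline.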

Assay [18] can be described thus: CEETOX_H295R_ESTRADIOL: CeeTox H295R High-throughput Steroidogenesis Assay for Estradiol (AID 2283440).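 Also: estradiol secreted into medium quantified by LC-MS/MS after dansyl derivatisation.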 Conditions: actives raise or lower the signal. Put shortly:
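Following OECD 456 with minor changes, H295R cells received 10 uM forskolin for 48 h and then test chemical for 48 h. Hormone output was read by HPLC-MS/MS, with cytotoxic concentrations diluted until MTT viability reached ≥70%.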

Assay [19] in a line: CEETOX_H295R_ESTRONE: CeeTox H295R High-throughput Steroidogenesis Assay for Estrone (AID 2283441).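 Also: estrone secreted into medium measured by LC-MS/MS after dansyl derivatization.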 The settings on record: actives raise or lower the signal. Put shortly: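 Forskolin-stimulated H295R cells are treated 48 h with chemical, and estrone in the medium is measured by LC-MS/MS. Activity is fitted in both directions relative to DMSO controls, with chemicals diluted until MTT viability reaches at least 70%.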

Fatty acid synthase (Homo sapiens), sequence (P49327 whole entry, looked up): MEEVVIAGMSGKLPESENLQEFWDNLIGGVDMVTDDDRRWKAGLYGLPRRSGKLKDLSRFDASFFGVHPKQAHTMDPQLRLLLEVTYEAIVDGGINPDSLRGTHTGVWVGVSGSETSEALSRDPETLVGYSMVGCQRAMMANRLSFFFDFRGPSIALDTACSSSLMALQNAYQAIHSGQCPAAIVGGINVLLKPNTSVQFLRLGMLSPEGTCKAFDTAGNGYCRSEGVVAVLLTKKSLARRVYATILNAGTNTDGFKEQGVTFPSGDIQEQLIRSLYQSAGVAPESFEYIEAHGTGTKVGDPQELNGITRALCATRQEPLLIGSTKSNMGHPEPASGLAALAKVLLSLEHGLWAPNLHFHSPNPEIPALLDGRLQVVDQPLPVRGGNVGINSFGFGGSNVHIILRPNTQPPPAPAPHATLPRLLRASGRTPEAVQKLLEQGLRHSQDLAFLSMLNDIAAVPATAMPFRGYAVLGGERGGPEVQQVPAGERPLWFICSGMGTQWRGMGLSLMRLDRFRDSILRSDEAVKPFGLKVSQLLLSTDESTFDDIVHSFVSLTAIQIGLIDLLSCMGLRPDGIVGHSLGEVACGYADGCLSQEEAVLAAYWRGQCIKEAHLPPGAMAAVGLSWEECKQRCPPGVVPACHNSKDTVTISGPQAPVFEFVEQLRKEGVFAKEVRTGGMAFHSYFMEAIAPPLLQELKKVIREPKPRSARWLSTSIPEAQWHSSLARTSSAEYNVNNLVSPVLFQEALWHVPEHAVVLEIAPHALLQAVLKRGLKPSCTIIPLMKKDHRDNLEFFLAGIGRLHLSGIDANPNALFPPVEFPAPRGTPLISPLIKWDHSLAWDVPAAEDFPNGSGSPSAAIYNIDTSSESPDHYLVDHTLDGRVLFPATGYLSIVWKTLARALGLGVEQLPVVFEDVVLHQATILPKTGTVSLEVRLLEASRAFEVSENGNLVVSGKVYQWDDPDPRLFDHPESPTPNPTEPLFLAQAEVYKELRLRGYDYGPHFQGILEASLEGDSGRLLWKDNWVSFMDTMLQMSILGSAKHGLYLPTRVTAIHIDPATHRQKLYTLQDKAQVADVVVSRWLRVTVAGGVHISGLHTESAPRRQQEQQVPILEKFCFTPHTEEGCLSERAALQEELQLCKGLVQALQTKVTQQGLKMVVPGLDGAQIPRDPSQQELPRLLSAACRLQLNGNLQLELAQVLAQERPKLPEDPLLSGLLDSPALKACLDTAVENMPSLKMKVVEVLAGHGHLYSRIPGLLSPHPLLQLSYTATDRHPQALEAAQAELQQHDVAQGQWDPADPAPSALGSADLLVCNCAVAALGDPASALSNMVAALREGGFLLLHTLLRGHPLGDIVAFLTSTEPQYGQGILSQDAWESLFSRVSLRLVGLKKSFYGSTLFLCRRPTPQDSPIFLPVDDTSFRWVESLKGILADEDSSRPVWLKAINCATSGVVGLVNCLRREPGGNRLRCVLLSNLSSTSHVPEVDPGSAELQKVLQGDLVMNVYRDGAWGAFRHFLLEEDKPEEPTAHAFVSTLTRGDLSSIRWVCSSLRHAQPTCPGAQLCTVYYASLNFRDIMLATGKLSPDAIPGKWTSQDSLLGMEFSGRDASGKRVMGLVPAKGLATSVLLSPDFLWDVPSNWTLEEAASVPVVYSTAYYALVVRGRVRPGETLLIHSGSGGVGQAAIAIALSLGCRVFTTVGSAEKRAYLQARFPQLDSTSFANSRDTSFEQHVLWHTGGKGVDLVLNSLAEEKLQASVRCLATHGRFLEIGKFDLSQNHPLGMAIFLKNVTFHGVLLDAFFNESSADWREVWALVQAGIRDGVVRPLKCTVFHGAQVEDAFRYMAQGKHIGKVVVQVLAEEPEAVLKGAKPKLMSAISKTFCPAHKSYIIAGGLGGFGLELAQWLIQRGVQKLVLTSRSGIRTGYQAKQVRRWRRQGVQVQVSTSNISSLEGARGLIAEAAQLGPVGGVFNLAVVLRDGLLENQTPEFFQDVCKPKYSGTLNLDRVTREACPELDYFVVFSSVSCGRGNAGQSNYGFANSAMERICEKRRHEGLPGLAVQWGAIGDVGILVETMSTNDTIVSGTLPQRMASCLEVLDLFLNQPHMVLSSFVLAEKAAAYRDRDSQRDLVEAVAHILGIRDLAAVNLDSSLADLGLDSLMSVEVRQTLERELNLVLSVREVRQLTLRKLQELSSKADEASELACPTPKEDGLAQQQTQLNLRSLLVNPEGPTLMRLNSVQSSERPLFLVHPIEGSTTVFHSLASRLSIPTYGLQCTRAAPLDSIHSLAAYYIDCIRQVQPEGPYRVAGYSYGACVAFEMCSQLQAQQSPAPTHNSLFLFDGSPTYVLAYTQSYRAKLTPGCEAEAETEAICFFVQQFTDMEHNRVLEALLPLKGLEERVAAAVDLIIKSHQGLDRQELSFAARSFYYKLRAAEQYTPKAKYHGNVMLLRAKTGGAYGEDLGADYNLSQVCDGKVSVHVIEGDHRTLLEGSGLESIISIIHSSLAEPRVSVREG

Turning to `CC(C)(O)c1coc(S(=O)(=O)NC(=O)Nc2c3c(cc4c2CCC4)CCC3)c1`, the AC50 in assay [1] is 25.2 µM (active); in assay [2], 19.4 µM (active); in assay [10], 50 µM (active). The result in [3], in assay [4], in assay [5], in assay [6], in [7] and in [8] was inactive. Moreover, the molecule was called inactive in [9], in assay [11], in [12], in assay [13], in assay [14] and in [15]. In addition, the molecule was classed as inactive in [16].

Take `CC(C)c1cccc(C(C)C)c1N1C(=O)c2ccc(O)cc2C1=O`: the AC50 was 16.7 µM (active) in [1]; 86.5 µM (active) in assay [2]; 82.1 µM (active) in assay [4]; 82.4 µM (active) in assay [7]; 84.1 µM (active) in assay [9]; 83.9 µM (active) in assay [12]. Further, the AC50 in [14] was 80.4 µM (active); in assay [17], 23.9 µM (active); in assay [16], 84.3 µM (active). Further, the call in assay [3], in assay [5], in assay [6], in assay [8], in [11] and in assay [13] was inactive. Moreover, the outcome in assay [15] was inactive.

For `C[C@](N)(Cc1ccc(O)c(O)c1)C(=O)O`, the molecule was classed as inactive in assay [2], in assay [3], in [4], in assay [5], in assay [6] and in assay [7]. Besides, the call in assay [8], in assay [9], in assay [11], in assay [12], in [13] and in assay [14] was inactive. Besides, the outcome in assay [17], in assay [15] and in assay [16] was inactive.

In the case of `COC(=O)c1c(Cl)c(Cl)c(C(=O)OC)c(Cl)c1Cl`, the AC50 was 50 µM (active) in assay [1], 27.4 µM (active) in [18] and 50 µM (active) in assay [10]. The molecule was classed as inactive in assay [19], in assay [2], in [3], in assay [4], in assay [6] and in assay [7]. The molecule was called inactive in assay [8], in [9], in assay [11], in assay [12], in assay [13] and in [14]. The molecule was called inactive in [17], in [15] and in assay [16].

In the case of `CCOC(=O)c1ccc(C2CCC(NC[C@H](O)COc3ccc(O)c(NS(C)(=O)=O)c3)CC2)cc1` (stereo not given in full), the AC50 was 2.84 µM (active) in assay [1], 2.61 µM (active) in [2], 73.3 µM (active) in assay [10] and 8.31 µM (active) in assay [14]. The call in assay [3], in assay [4], in assay [5], in assay [6], in [7] and in assay [8] was inactive. Also, the result in assay [9], in [11], in assay [12], in assay [13], in assay [15] and in assay [16] was inactive.

On to `C=CCCCCCCCCC(=O)O`, for which the molecule was classed as inactive in assay [1], in assay [18], in assay [19], in [2], in [3] and in [4]. The molecule was called inactive in assay [5], in assay [6], in [7], in assay [8], in [9] and in [11]. In addition, the call in [12], in assay [13], in assay [14], in assay [17], in [15] and in [16] was inactive.

Turning to `COc1ccc(/C=C/S(=O)(=O)NC(=O)c2ccc(C)cc2Cl)cc1`, the outcome in assay [1], in assay [2], in [3], in assay [4], in assay [5] and in assay [6] was inactive. The molecule was called inactive in [7], in [8], in assay [9], in assay [11], in [12] and in assay [13]. Further, the call in assay [14], in [17], in assay [15] and in [16] was inactive.

(Values after PubChem BioAssay (EPA / NIEHS).)
